Our source for the AC50 and outcome values is PubChem BioAssay (EPA / NIEHS).

Experiment [1] concerns SERPINA7 (gene 6906). Description: CCTE_GLTED_hTBG: CCTE's human Thyroxine-binding Globulin (TBG) Inhibition Assay, Great Lakes Toxicology and Ecology Division (GLTED) Lab (AID 2284343; active = hit-call score of the fitted dose curve at least 0.9, where 1 is the maximum;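 also: active chemicals lower fluorescence versus DMSO baseline by displacing probe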). In a few lines:
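Human thyroxine-binding globulin was exposed to each chemical for 2 hours, during which the ANSA probe could be displaced. Fluorescence was then measured at 380/475 nm, and loss of signal was analysed relative to DMSO.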

Experiment [2] is described as follows: CCTE_Mundy_HCI_iCellGluta_NOG_NeuriteCount: CCTE's Neurite Outgrowth Assay in iCellGluta cells for Neurite Count, Mundy Lab (AID 2284342; active = hit-call score of the fitted dose curve at least 0.9, where 1 is the maximum;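 also: chemical exposure about 48 hours starting 2 hours after plating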). The procedure: CCTE_Mundy_HCI_iCellGluta_NOG is a multiplexed, cell-based-readout assay that uses iCell GlutaNeurons from FUJIFILM Cellular Dynamics, Inc. (FCDI), human glutamatergic enriched neurons derived from induced pluripotent stem (iPS) cells, with measurements taken at 50.33 hours after chemical dosing in a microplate: 96-well plate.CCTE_Mundy_HCI_iCellGluta_NOG_NeuriteCount is one of four components of the CCTE_Mundy_HCI_iCellGluta_NOG assay. It measures neurite outgrowth related to number of neurites using High Content Imaging of fluorescently labelled markers.Data from the assay component CCTE_Mundy_HCI_iCellGluta_NOG_NeuriteCount was analyzed at the endpoint CCTE_Mundy_HCI_iCellGluta_NOG_NeuriteCount in the positive analysis fitting direction relative to DMSO as the negative control and baseline of activity. Using a type of morphology reporter, loss-of-signal activity can be used to understand developmental effects.
Exposure starts 2 hours post-plating by adding 10 ul of the working solution to 90 ul of media in the wells for a 1/10 dilution. Forty-eight hours after chemical treatment cells are fixed by direct addition of 100 ul of warm (37C) Dulbecco's phosphate buffered saline (DPBS) fixative solution containing 8% paraformaldehyde, 8% sucrose, and 0.1% of 3 mg/ml Hoechst 33342 into each well. Primary antibodies are prepared by dilution in Immunocytochemical Staining Buffer (ISB), 10X Dulbecco's PBS, 0.1% Saponin, 5% Bovine Serum Albumin, 0.5% NaN3 (Sodium Azide) and betaIII-tubulin (rabbit anti-betaIII-tubulin, 1:800) followed by Alexa Fluor-488 secondary (1:500) to label neuronal cell bodies and neurites. A Cellomics ArrayScan VTi HCS Reader is used for automated image acquisition and analysis of neurite outgrowth.

The subject of experiment [3] is SRY-box transcription factor 2 (SOX2) Protein Expression, Deisenroth Lab, SOX2 (gene 6657). Description: CCTE_Deisenroth_DEVTOX-GLR_legacy_Sox2: (Legacy) CCTE's DevTox GLR-Endo Assay Evaluation of SRY-box transcription factor 2 (SOX2) Protein Expression, Deisenroth Lab (AID 2284346). In short, it runs like this:
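Two exposures, 24 h apart, during 48 h defined-media differentiation of seeded RUES2-GLR cells; nuclei-stained cells imaged. Sox2 positivity called at 5x BMAD above endoderm control median, DMSO median subtracted.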

The test system is the same in experiment [4]. Description: CCTE_Deisenroth_DEVTOX-GLR_Endo_SOX2: CCTE's DevTox GLR-Endo Assay Evaluation of SRY-box transcription factor 2 (SOX2) Protein Expression, Deisenroth Lab (AID 2284412; active = hit-call score of the fitted dose curve at least 0.9, where 1 is the maximum). In a few lines: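 Endpoint is percent SOX2-positive cells (SOX2+ count/total cells) minus 0.2% DMSO control, from high-content imaging of fixed, nuclear-stained RUES2-GLR cells. Dosing twice at 24 h intervals over 48 h differentiation, 1 nM–200 uM in 10 points.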

The subject of experiment [5] is SRY-box transcription factor 17 (SOX17) Protein Expression, Deisenroth Lab, SOX17 (gene 64321). Description: CCTE_Deisenroth_DEVTOX-GLR_Endo_SOX17: CCTE's DevTox GLR-Endo Assay Evaluation of SRY-box transcription factor 17 (SOX17) Protein Expression, Deisenroth Lab (AID 2284413). In short, it runs like this: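 Fluorescent microscopy of a SOX17 reporter in RUES2-GLR pluripotent cells scored endoderm differentiation after 48 h and two 24-h-spaced exposures. Values are percent change in SOX17+ population against 0.2% DMSO, n=4 experimental replicates.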

In experiment [6] the test system is Brachyury (BRA) Protein Expression, TBXT (gene 6862). Description: CCTE_Deisenroth_DEVTOX-GLR_Endo_BRA: CCTE's DevTox GLR-Endo Assay Evaluation of Brachyury (BRA) Protein Expression, Deisenroth Lab (AID 2284417). In a few lines: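 Percent BRA+ (mesoderm) RUES2-GLR cells after 48 h differentiation with two exposures, 1 nM - 200 uM; 0.2% DMSO control subtracted.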

Experiment [7] can be described thus: CCTE_Deisenroth_DEVTOX-GLR_Endo_CellCount: Viability Assessment in CCTE's DevTox GLR-Endo Assay, Deisenroth Lab (AID 2284420). In short, it runs like this: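 Viability in differentiating RUES2-GLR cultures is scored by fluorescent nuclear counts after 48 h and two 24-hourly chemical treatments, as percent change from the 0.2% DMSO control.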
Experiment [8] concerns SRY-box transcription factor 17 (SOX17) Protein Expression, Deisenroth Lab, SOX17 (gene 64321). Description: CCTE_Deisenroth_DEVTOX-GLR_Pluri_SOX17: CCTE's DevTox GLR-Pluri Assay Evaluation of SRY-box transcription factor 17 (SOX17) Protein Expression, Deisenroth Lab (AID 2284427; active = hit-call score of the fitted dose curve at least 0.9, where 1 is the maximum). In short, it runs like this: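 Seed cells 24 h; differentiate 48 h, dosing at 0 and 24 h (1 nM - 200 uM); fix, stain nuclei, image 5 fields per well; count SOX17+ cells over total cells and subtract 0.2% DMSO control.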

Experiment [9] deals with SRY-box transcription factor 2 (SOX2) Protein Expression, Deisenroth Lab, SOX2 (gene 6657). Description: CCTE_Deisenroth_DEVTOX-GLR_Pluri_SOX2: CCTE's DevTox GLR-Pluri Assay Evaluation of SRY-box transcription factor 2 (SOX2) Protein Expression, Deisenroth Lab (AID 2284428). In a few lines: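 SOX2 expression frequency is scored in a human pluripotent reporter line, RUES2-GLR, exposed to chemicals twice over 48 h. Imaging-based SOX2+ cell percentage is normalized as change versus 0.2% DMSO.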

The test system of experiment [10] is Brachyury (BRA) Protein Expression, Deisenroth Lab, TBXT (gene 6862). Description: CCTE_Deisenroth_DEVTOX-GLR_Pluri_BRA: CCTE's DevTox GLR-Pluri Assay Evaluation of Brachyury (BRA) Protein Expression, Deisenroth Lab (AID 2284429; active = hit-call score of the fitted dose curve at least 0.9, where 1 is the maximum). In a few lines:
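Mesoderm readout after 48 h differentiation of human RUES2-GLR cells, dosed twice (24-h intervals) at 1 nM - 200 uM. BRA+ frequency from fluorescence imaging of fixed, nuclear-stained cells, DMSO-corrected.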

The nature of experiment [11]: CCTE_Deisenroth_DEVTOX-GLR_Pluri_CellCount: Viability Assessment in CCTE's DevTox GLR-Pluri Assay Evaluation of Total Cell Counts, Deisenroth Lab (AID 2284430). In a few lines: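 Cytotoxicity readout: fluorescent nuclei counts by high-content imaging, expressed as percent change relative to 0.2% DMSO. Human RUES2-GLR pluripotent line differentiated 48 h, dosed twice at 24-h intervals across 1 nM - 200 uM (10 points).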

Results filed as inconclusive are left out. Activity calls are given as the source filed them. The calls were made as follows, unless noted: active = hit-call score of the fitted dose curve at least 0.9, where 1 is the maximum; inactive = score below 0.9.

As a reminder, the AC50 is the concentration at which the activity in the assay is half-maximal.

In the case of `C=CCOC(=O)c1ccccc1C(=O)OCC=C`, the AC50 in experiment [1] is 19.5 µM (active).
`Nc1ccc(S(=O)(=O)c2ccc(N)cc2)cc1`: the AC50 in experiment [1] was 50 µM (active).
Still for that read-out and setting: to `CCOC(=O)C(C)(C)Oc1ccc(Cl)cc1` belongs 24.9 µM (active).
In the case of `OC[C@@H](O)[C@@H](O)[C@H](O)[C@H](O)CO`, in experiment [2], the compound was called inactive.
With `Cc1ccc(C)c(O)c1C`, the AC50 in experiment [1] was 33.1 µM (active).
As for `COc1cccc2c1C(=O)c1c(O)c3c(c(O)c1C2=O)C[C@@](O)(C(=O)CO)C[C@@H]3O[C@H]1C[C@H](N)[C@H](O)[C@H](C)O1`, the half-maximal activity concentration (AC50) in [3] is 0.107 µM (active); in experiment [4], 2.25 µM (active); in [5], 5.85 µM (active); in experiment [6], 0.0902 µM (active); in [7], 0.00878 µM (active); in experiment [8] it was 0.27 µM (active). Further, the values for the AC50 in experiment [9], in [10] and in [11] were 0.0073 µM (active), 0.00927 µM (active) and 0.00758 µM (active), respectively.
With `O=c1[nH]cc(F)c(=O)[nH]1`, the half-maximal activity concentration (AC50) was 22 µM (active) in [3]; 34.3 µM (active) in [4]; 9.06 µM (active) in [5]; 20.3 µM (active) in experiment [6]; 5.89 µM (active) in experiment [7]; 7.95 µM (active) in experiment [8]. Also, the figures for the half-maximal activity concentration (AC50) in [9], in experiment [10] and in [11] were 7.1 µM (active), 7.54 µM (active) and 8.12 µM (active), respectively.
`CC1=C(/C=C/C(C)=C/C=C/C(C)=C/CO)C(C)(C)CCC1`: the AC50 in experiment [3] is 55.7 µM (active); in experiment [5] it was 33.6 µM (active); in experiment [6], 66 µM (active); in [7], 34.7 µM (active); in experiment [8] it was 39.3 µM (active); in experiment [9], 19.8 µM (active). The AC50 in experiment [10] is 26.8 µM (active); in experiment [11], 29.4 µM (active).
`CCCc1cc(=O)[nH]c(=S)[nH]1`: the outcome in experiment [3], in experiment [5], in [6], in experiment [7], in experiment [8] and in experiment [9] was inactive. The compound was classed as inactive in [10] and in experiment [11].
Take `COc1ccc2c(c1)c(CC(=O)O)c(C)n2C(=O)c1ccc(Cl)cc1`: the AC50 was 1.71 µM (active) in experiment [1]; 17 µM (active) in experiment [3]; 6.34 µM (active) in experiment [4]; 16 µM (active) in [5]; 12.5 µM (active) in [6]; 10.1 µM (active) in experiment [7]. In addition, the half-maximal activity concentration (AC50) in experiment [8] was 2.61 µM (active); in [9] it was 6.52 µM (active); in [10], 6.56 µM (active); in experiment [11], 4.99 µM (active).
Regarding `Oc1ccc2ccccc2c1N=Nc1ccccc1`, in experiment [1], the AC50 was 22.2 µM (active).
As to `C[Si]1(C)O[Si](C)(C)O[Si](C)(C)O[Si](C)(C)O1`, in experiment [2], the call was inactive.
For the compound `CCCCC(CC)COC(=O)CC(C(=O)OCC(CC)CCCC)S(=O)(=O)O` (stereo unspecified), the half-maximal activity concentration (AC50) in experiment [1] is 1.95 µM (active).
The same measure, in the same setting: to `Cc1cccc(Nc2cc(Cl)nc(SCC(=O)O)n2)c1C` belongs 22 µM (active).
In the case of `CC(=O)Oc1ccccc1C(=O)O`, the result in experiment [2], in experiment [3], in [4], in [5], in experiment [6] and in experiment [7] was inactive. Besides, the outcome in experiment [8], in experiment [9], in experiment [10] and in experiment [11] was inactive. Besides, the AC50 in [1] is 22.8 µM (active).
As for `Cc1cc(NC(=O)C(=O)O)cc(C)c1Oc1ccc(O)c2c1CCC2`, in experiment [1], the AC50 is 0.667 µM (active).
Same read-out and setting: next, `COc1cc(S(=O)(=O)O)c(C)cc1N=Nc1c(O)ccc2cc(S(=O)(=O)O)ccc12`: 35 µM (active).
